Screens deposited in PubChem by several laboratories.
A selection: hits, their analogues and other compounds. The true share with any hit is near 4.8%.
hgDAF12 agonist = hgDAF-12 agonism, primary luciferase screen. HEK293 GAL4-hgDAF12 UAS-luciferase reporter, agonist luminescence; normalized to butyrate control. activation, % at 6.8 µM. 1.8% of 370,000 active. AID 687014;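 active = activation above a cutoff set at the mean of all screened compounds plus 3 SD, cut at about 10% in these data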
hcDAF-12 act = H. contortus DAF-12 activation, primary screen. HEK293 hcDAF-12 lit1-tk-luc reporter, luminescence; 0% DMSO, 100% Δ7-dafachronic acid. activation, % at 6.8 µM. 1.4% of 370,000 active. AID 652067;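 active = activation above the mean of all tested compounds plus 3 SD, cut at about 5.5% in these data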
Rev-erbA mod = modulators of human Rev-erb alpha DNA binding; 0.79% of 370,000 active; Rev-erbα–FITC-DNA binding, fluorescence polarization, 90 min; activity, % at 10 µM;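 active = activity above about 14%, limit read from the data; passing the limit was not always enough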
DAX1 inh-1 = inhibits human nuclear receptor DAX1. AID 504766. HEK293 Gal4-DAX1 luciferase reporter, luminescence. P51843. 0.99% of 340,000 active. inhibition, % at 6.75 µM;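 active = inhibition above the mean over all tested compounds plus 3 SD, cut at about 4.2% in these data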;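 also: inhibition shows as a rise in luminescence from relieved DAX1 repression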
DAX1 inh-2 = inhibitors of DAX1 repression of SF-1 activated StAR promoter; HEK293T StAR-luciferase reporter, SF-1/DAX-1 repression relief; inhibition, % at 6.8 µM; 1.1% of 370,000 active;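 active = inhibition above the mean over all tested compounds plus 3 SD, cut at about 3.6% in these data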;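 also: higher inhibition means more luminescence from relief of DAX-1 repression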
ssDAF-12 act = activators of S. stercoralis DAF-12 nuclear receptor. HEK293 ssDAF-12/GRIP1 lit1-tk-luc reporter, luminescence; % of 3 µM dafachronic acid response. activation, % at 6.8 µM. AID 652126. 1% of 370,000 active;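 active = activation above the mean over all tested compounds plus 3 SD, cut at about 0.9% in these data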
LXRb hcDAF ctr = LXR-beta agonism as hcDAF-12 counter-screen | shares compounds with hcDAF-12 act | 3,400 tested, under 10 active | activation, % at 6.8 µM | HEK293 Gal4-LXR tk-luc reporter, luminescence, 24 h; normalized: DMSO 0%, positive control 100%;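 active = mean percent activation of the reporter above a cutoff set as the average over tested compounds plus their standard deviation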
Target sequence (P55055 whole entry, looked up, the tested form may be a part): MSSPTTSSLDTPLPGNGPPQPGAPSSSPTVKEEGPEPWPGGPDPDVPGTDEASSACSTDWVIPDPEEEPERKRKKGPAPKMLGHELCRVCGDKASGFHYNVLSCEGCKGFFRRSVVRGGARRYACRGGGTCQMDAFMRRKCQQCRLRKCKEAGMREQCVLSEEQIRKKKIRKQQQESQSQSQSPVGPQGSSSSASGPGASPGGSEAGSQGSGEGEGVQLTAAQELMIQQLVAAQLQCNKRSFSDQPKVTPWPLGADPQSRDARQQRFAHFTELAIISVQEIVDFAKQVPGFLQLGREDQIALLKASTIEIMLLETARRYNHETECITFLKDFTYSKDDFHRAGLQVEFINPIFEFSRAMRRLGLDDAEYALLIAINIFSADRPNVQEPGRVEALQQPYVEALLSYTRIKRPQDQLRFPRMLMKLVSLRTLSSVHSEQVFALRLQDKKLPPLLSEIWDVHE
hcDAF12 ag = hcDAF-12 agonism, confirmation assay; shares compounds with hcDAF-12 act; HEK293 hcDAF-12 lit1-tk-luc reporter, luminescence; % of Δ7-dafachronic acid response; activation, % at 6.8 µM; 61% of 3,400 active;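 active = mean activation across triplicate tests above the threshold derived from the earlier primary screen, cut at about 5.5% in these data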
Each line names hits and unclear results; the compound was inactive in the other large screens (follow-up assays come after a bar, where shown); ! = a repeat was not active.

CCOC(=O)N1N=C(c2ccc(C)cc2)CC1(O)C(F)(F)F (stereo not given)	hgDAF12 agonist 11.2, hcDAF-12 act 8.1, DAX1 inh-2 4.3 (no result: Rev-erbA mod) | LXRb hcDAF ctr inactive | hcDAF12 ag 8.0
COc1ccc(/C=C2\CCc3ccccc3C2=O)cc1OC	none
CC(C)(C)OC(=O)NCc1cc2c(cc1/C=C/S(=O)(=O)NCc1ccc(F)cc1)OCO2	none (no result: DAX1 inh-1)
O=C(CCc1nnc(Cc2c[nH]c3ccccc23)o1)NCCC1CCCCO1 (stereo not given)	hcDAF-12 act 6.8 | LXRb hcDAF ctr inactive | hcDAF12 ag inactive
O=C(CSc1nnc(-c2cccnc2)n1Cc1ccco1)Nc1ccc(Cl)cc1	none (no result: DAX1 inh-1)
CCOC(=O)c1cn[nH]c1NC(=S)Nc1ccc(Cl)cc1	hcDAF-12 act 7.9 (no result: DAX1 inh-1) | LXRb hcDAF ctr inactive | hcDAF12 ag 10
Cc1ccc(NC(=O)NNC(=O)CSC2CCc3ccccc32)c(C)c1 (stereo not given)	none (no result: DAX1 inh-1)
COc1ccccc1N1C(=O)CC(N(O)c2ccccc2)C1=O (stereo not given)	hcDAF-12 act 6.7 | LXRb hcDAF ctr inactive | hcDAF12 ag inactive
COc1ccccc1N(Cc1ccccc1)S(=O)(=O)c1cccc(C(=O)Nc2ccc(C(C)=O)cc2)c1	hcDAF-12 act 12 | LXRb hcDAF ctr inactive | hcDAF12 ag inactive
O=C(O)Cc1sc(Nc2cccc3ccccc23)nc1-c1ccc(Cl)cc1	hcDAF-12 act 6.7 | LXRb hcDAF ctr inactive | hcDAF12 ag inactive
Cc1c(C(=O)/C=C/c2cccs2)oc2ccc(F)cc12	hgDAF12 agonist 12, hcDAF-12 act 8.3 | LXRb hcDAF ctr inactive | hcDAF12 ag 14
O=C(c1ccccc1)c1c[nH]c2ccccc12	none
c1ccc(CC(Nc2cccnc2)c2ccccc2)cc1 (stereo not given)	none (no result: DAX1 inh-1)
COc1ccc(NC(=O)Nc2nc3ccccc3s2)cc1	hgDAF12 agonist 11.2, hcDAF-12 act 7.1 | LXRb hcDAF ctr inactive | hcDAF12 ag inactive
Cc1cc(C)n(CCC(=O)N2CCc3ccccc32)n1	hcDAF-12 act 6.9 | LXRb hcDAF ctr inactive | hcDAF12 ag inactive
CN[C@@H]1[C@H](O)[C@@H](O[C@@H]2[C@@H](O)[C@H](O[C@H]3OC(CN)=CC[C@H]3N)[C@@H](N)C[C@H]2N)OC[C@]1(C)O	none (no result: hgDAF12 agonist, hcDAF-12 act, DAX1 inh-1, DAX1 inh-2, ssDAF-12 act)
CN1CCCN(C(=O)CSc2ccccc2)CC1	none
CC(=O)N=c1sc2c3ccccc3ccc2n1C	hcDAF-12 act 7.5 | LXRb hcDAF ctr inactive | hcDAF12 ag inactive
COc1cccc(C2=Nc3cccc4cccc(c34)N2)c1	hcDAF-12 act 11 | LXRb hcDAF ctr inactive | hcDAF12 ag inactive
COc1ccccc1-c1cccc2c3c([nH]c12)[C@@H]1C[C@H]2[C@@H](CN1CC3)[C@H](C)ON2C	none (no result: DAX1 inh-1)
CCN(CC)C(=O)CSc1nnc(-c2ccc(C(C)(C)C)cc2)n1Cc1ccco1	none (no result: DAX1 inh-1)
CCOC(=O)C1=C(C)Nc2ccc(C)cc2S1	none
Oc1ccc(Cl)cc1-c1cc(-c2ccco2)[nH]n1	hcDAF-12 act 7.6 | LXRb hcDAF ctr inactive | hcDAF12 ag inactive
O=C(O)c1ccc2c(c1Nc1ccccc1)C(=O)c1ccccc1C2=O	hcDAF-12 act 7.5, DAX1 inh-1 4.4 | LXRb hcDAF ctr inactive | hcDAF12 ag inactive
COC(=O)[C@]1(Cc2ccccc2)N[C@H](c2ccc(-c3ccccc3)cc2)[C@@H]2C(=O)N(C)C(=O)[C@@H]21	none
CC(C)(C)C(=O)OC12CCCN(C1)/C(=C/c1cccc(Cl)c1)C2 (stereo not given)	none (no result: DAX1 inh-1)
Clc1ccc2nc(-c3ccc4c(c3)OCO4)cn2c1	hcDAF-12 act 7.5, DAX1 inh-2 3.7 | LXRb hcDAF ctr inactive | hcDAF12 ag 7.1
N#CC(C(=O)Nc1ccccc1)=C1Nc2ccccc2N1	none
CCOC(=O)c1ccc(N/C=C/C(=O)c2ccc(OC)cc2)cc1	none
CCCCNC(=O)CN1C(=O)CSc2ccc(S(=O)(=O)N3CCOCC3)cc21	none
